Source: PubChem BioAssay (National Center for Advancing Translational Sciences (NCATS))
Pf growth 96h: inhibits malaria parasite growth, 96 h; AID 504834; Potency, µM (doses to about 28.7 µM), for inactives: at the highest dose activity change, negative = inhibition, actives largely listed as inhibitors; 6.9% of 320,000 active; P. falciparum luciferase reporter growth, 96 h; further: potency means the concentration at half of the fitted maximal effect
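Cell-based qHTS: luciferase-tagged P. falciparum in erythrocytes (2% hematocrit, 0.05% parasitemia final) incubated with compounds for 96 hours, 37 C, 5% CO2; luciferase detection reagent then added and luminescence measured.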
Pf growth 48h: inhibits P. falciparum growth in the first generation, 48 h | P. falciparum luciferase growth in erythrocytes, 48 h | Potency, µM (top dose mostly 28.7 µM), without a hit: at the highest dose activity change, negative = inhibition, hits mostly inhibitors | 5.9% of 310,000 active; further: potency means the concentration at half of the fitted maximal effect
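Growth was read as firefly luciferase luminescence after a 48 h, 37 C, 5% CO2 exposure of compounds to reporter-bearing P. falciparum cultures (0.1% parasitemia, 2% hematocrit final) in Albumax-supplemented RPMI 1640.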
Giardia FBPA inh: blocks Giardia fructose-bisphosphate aldolase activity; Potency, µM (doses to about 59.6 µM), for the others: at the highest dose activity, negative = inhibition, actives largely listed as inhibitors; AID 2451; 0.71% of 290,000 active; purified Giardia FBPA; A8B2U2; further: potency means the concentration at half of the fitted maximal effect; nearly all actives have a fitted effect of over 55% in size
Target sequence (A8B2U2 whole entry, looked up): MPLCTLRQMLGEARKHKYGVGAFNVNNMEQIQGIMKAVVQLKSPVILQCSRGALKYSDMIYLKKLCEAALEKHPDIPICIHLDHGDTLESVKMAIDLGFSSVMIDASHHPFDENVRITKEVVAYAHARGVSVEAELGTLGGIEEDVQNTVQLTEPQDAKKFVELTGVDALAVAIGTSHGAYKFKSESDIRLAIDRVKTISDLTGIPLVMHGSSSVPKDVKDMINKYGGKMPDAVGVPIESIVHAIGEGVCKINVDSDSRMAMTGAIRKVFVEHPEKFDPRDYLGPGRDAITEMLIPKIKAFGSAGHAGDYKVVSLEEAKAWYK
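40 nM FBPA preincubated 10 min at RT with compound (up to 57.5 uM final), then substrate plus GAPDH/TPI/NAD/arsenate coupling and diaphorase/resazurin added. Fluorescence read after 20 min at RT, 525/598 nm.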
HCMV antiviral: human cytomegalovirus inhibition; HFF cells, HCMV-luciferase reporter, 72 h; hits give low values; activity change, negative = inhibition, % at 57.5 µM; 4.5% of 410,000 active; in the data active means activity change below about -60%; inconclusive means no clear call, values can overlap the other calls; inactive means above about -39%
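Steps: HFFs plated, 16 h 37C; compounds added; HCMV-luciferase added to MOI 1 PFU/cell; 72 h 37C; OneGlo reagent, 5 min room temperature; luminescence read, normalized to controls.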
Sm TGR inh: inhibitors of Schistosoma mansoni thioredoxin glutathione reductase. Q962Y6. purified TGR, DTNB reduction, TNB absorbance 405 nm. Potency, µM (titrated, usually from 114 µM), for inactives: at the top dose activity change, negative = inhibition, usual class: inhibitors. 3% of 360,000 active. AID 485364; further: potency means the concentration at half of the fitted maximal effect; nearly all actives have a fitted effect of over 60% in size
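First, TGR (20 nM dispensed) and NADPH were mixed with compound. Second, a 15 min room-temperature incubation followed. Third, further NADPH and then DTNB were added to start the reaction. Finally, TNB absorbance was monitored kinetically.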
* hit, by the source's call; ? = inconclusive; nt = no result given; [ ] = remark or other dose. Rows were chosen to be rich in hits. Some 14% of all compounds tested hit in one or more screens of this group. Unless noted, the call rests on the fitted dose curve; in most records, active means well fitted curve in the direction sought with a large enough effect; inconclusive means small, poorly fitted or top-dose-only effect, or another doubt; inactive means no such curve, though single readings can be large; an effect the other way counts as inactive or inconclusive. On the % scale 0 is the no-effect control and ±100 the full control effect.

SMILES | Pf growth 96h | Pf growth 48h | Giardia FBPA inh | HCMV antiviral | Sm TGR inh
COCCN(CC1CCCN(C2Cc3ccccc3C2)C1)C(=O)CCC(F)(F)F (stereo unspecified) | 0.41µM* | 5% | 15% | 125 | ?
O=C(CCNC(=O)c1ccc(Br)cc1)NCCCN1CCCC1=O | 19% | -6% | nt | -22 | -1%
COc1ccc(C(CNC(=O)c2cccc(S(=O)(=O)N3CCCCC3)c2)N2CCCC2)cc1 (stereo unspecified) | 10µM* | ? | nt | -27 | -6%
CCCNC(=O)c1cc(C2CCCCN2S(C)(=O)=O)on1 (stereo unspecified) | nt | nt | nt | -12 | nt
CCN(CC)S(=O)(=O)c1ccc(N2CCN(c3ccccc3OC)CC2)c(N)c1 | ? | ? | -1% | -80* | 2%
CN(C)c1ccc(-c2cncnc2Nc2ccccc2)cc1 | nt | nt | -23% | nt | nt
COc1cc(-c2coc3c(C(=O)NCc4ccc(OC)c(OC)c4)cccc23)ccc1O | nt | nt | nt | -73* | nt
Cc1nc(NC(=O)CCc2ccccc2)sc1C | ? | 55% | -1% | 111 | -16%
COc1ccc(NC(=O)C2C3C=CC4(O3)C2C(=O)N(CCN2CCCCC2C)C4C(=O)NC2CCCCC2)cc1 (stereo unspecified) | ? | -3% | -17% | 3 | -22%
CCOC(=O)C1=C(C)NC(SCC(=O)Nc2cc(C)on2)=C(C#N)C1c1cccs1 (stereo unspecified) | ? | 10µM* | -3% | -33 | -6%
O=C(C1CCCN(c2ncnc3c2nc2n3CCCCC2)C1)N1CCN(c2ccccc2)CC1 (stereo unspecified) | ? | ? | nt | -62* | 13%
CCOc1cccc(C(=O)NC(=S)Nc2cccc(C)c2)c1 | ? | 46% | -3% | -99* | ?
CCOc1ccc(NC(=O)C[n+]2ccc(N(C)C)cc2)cc1 | ? | 0.66µM* | -10% | -97* | -7%
COc1ccc(NC(=O)c2ccc3c(c2)S(=O)(=O)c2ccccc2C3=O)cc1 | nt | nt | nt | -63* | nt
Cc1ccccc1NC(=O)c1ccc(Nc2c([N+](=O)[O-])cc([N+](=O)[O-])c3ccccc23)cc1 | ? | ? | 5% | -92* | 6%
O=C(Nc1ccccn1)c1cccs1 | 143% | 145% | -1% | 39 | 0%
C[C@H](c1ccccc1)N1C[C@H](COCc2ccccc2)Oc2cc(N3CC[C@@H](O)C3)ccc2S1(=O)=O | nt | nt | nt | -1 | nt
CCOC(=O)CSc1nc(C(C)C)nc2ccccc12 | 13µM* | 0% | 11% | -16 | 9%
Cc1ccc(O)c(C)c1 | 13% | 12% | nt | 18 | 7%
c1ccc(Cn2c(SCCN3CCOCC3)nnc2-c2cccnc2)cc1 | 10µM* | nt | -18% | 19 | 73%
O=C(NCC(=O)N1CCC(N2CCCCC2)CC1)C1CCCCC1 | 1.2µM* | 9% | 1% | 17 | -4%
C[N+]1(C)CCCC(OC(=O)C(O)(c2ccccc2)c2ccccc2)C1 (stereo unspecified) | nt | nt | 4% | nt | nt
O=C1NC(=O)N(c2ccccc2)C(=O)/C1=C/c1ccc2c(c1)Cc1ccccc1-2 | -2% | 0% | -13% | nt | ?
CNC(=S)N1N=C(c2ccc(C)cc2)CC1c1ccc(Br)cc1 (stereo unspecified) | ? | nt | -5% | 7 | 5%
COc1ccc2cc(C(N)=O)/c(=N\NC(=O)c3ccccc3)oc2c1 | 39% | 26% | 0% | 23 | 5%
SMILES | Pf growth 96h | Pf growth 48h | Giardia FBPA inh | HCMV antiviral | Sm TGR inh
CCc1cc2c(Sc3nc4ccccc4s3)ncnc2s1 | ? | 1.9µM* | 2% | 39 | 2%
COc1cc(-c2nc3cnccn3c2Nc2ccc(C)cc2)ccc1O | nt | ? | -5% | 84 | 25%
CC(C)[C@H](NC(=O)C1CC(=O)N(c2ccc(F)cc2)C1)C(=O)N1CCCCC1 (stereo partly specified) | -4% | -1% | -5% | -4 | -11%
COC(=O)C1OC(=O)C2OC23[C@]2(C)C(O)CC4C(C)(C)C(OC(C)=O)CC(OC(C)=O)[C@@]4(C)C2CC[C@@]13C (stereo partly specified) | nt | nt | -1% | nt | nt
O=C(CC(c1ccc(F)cc1)c1ccco1)N1CCOCC1 (stereo unspecified) | 7% | 20% | -3% | -38 | -12%
O=C(Nc1nc2c(Cl)cccc2s1)c1ccc([N+](=O)[O-])o1 | 39% | -25% | -4% | 2 | -15%
